This is an account of results in the supplement of paper PMC9950053.

Where a name gives a salt, the structure may show the parent alone.

The experiment relates to Danio rerio larvae (5 dpf). The experiment is described as follows: excitability (activity period 17 minus period 16, 1-s interval sound) minus DMSO control (percentage points); higher = more acoustic excitability than DMSO larvae. The note with it: 10 µM; exposure time: 3 h pre-incubation + 3 h imaging. The protocol:
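Wild-type 5 dpf zebrafish larvae (n=48 per drug, 96-well plates, 28.5 °C) were exposed to Tocris FDA-approved library compounds at 10 µM (0.1% DMSO) for 3 h before and 3 h during imaging. Images were taken every 6 s during visual (moving coloured lines) and acoustic stimuli, and larvae were tracked with the DeepLabCut-based Z-LaP Tracker. Each behavioural measure is the treated-group mean minus the DMSO vehicle control mean (n=844), in percentage points. This mapping covers compounds with 4-character plate codes.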
For `O=C(NCC1CCCCN1)c1cc(OCC(F)(F)F)ccc1OCC(F)(F)F` (stereo not given) [Flecainide acetate], the excitability came to 6.31.
As to `CC1(C)O[C@@H]2[C@@H](CO[C@@]3(COS(N)(=O)=O)OC(C)(C)O[C@@H]23)O1` [Topiramate], the excitability was 2.
With `CC[C@H](C)C(=O)O[C@H]1C[C@@H](C)C=C2C=C[C@H](C)[C@H](CC[C@@H]3C[C@@H](O)CC(=O)O3)[C@H]21` [Lovastatin], the excitability is 15.
For the compound `O=C(O)CCCc1ccccc1` [Sodium 4-Phenylbutyrate], the excitability worked out at 2.71.
Regarding `OCCOCCN1CCN(C2=Nc3ccccc3Sc3ccccc32)CC1` [Quetiapine hemifumarate], the excitability was 9.04.
With `COc1cc2nc(N3CCN(C(=O)C4COc5ccccc5O4)CC3)nc(N)c2cc1OC` (stereo not given) [Doxazosin mesylate], the excitability is 21.8.
On to `CC(C)C(=O)OCC(=O)[C@@]12O[C@H](C3CCCCC3)O[C@@H]1C[C@H]1[C@@H]3CCC4=CC(=O)C=C[C@]4(C)[C@H]3[C@@H](O)C[C@@]12C` [Ciclesonide], for which the excitability came out at 6.47.
As for `Cn1cnc([N+](=O)[O-])c1Sc1ncnc2[nH]cnc12` [Azathioprine], the figure is 0.781; as for `CC(C)Nc1cccnc1N1CCN(C(=O)c2cc3cc(NS(C)(=O)=O)ccc3[nH]2)CC1` [Delavirdine mesylate], 2.93; as for `CC(C)(C)NC(=O)[C@@H]1C[C@@H]2CCCC[C@@H]2CN1C[C@@H](O)[C@H](Cc1ccccc1)NC(=O)[C@H](CC(N)=O)NC(=O)c1ccc2ccccc2n1` [Saquinavir mesylate], 7.09.
As for `COc1cc2nc(N3CCN(C(=O)c4ccco4)CC3)nc(N)c2cc1OC` [Prazosin hydrochloride], the figure is 16.4.
Take `Nc1nc(Cl)nc2c1ncn2[C@@H]1O[C@H](CO)[C@@H](O)[C@@H]1F` [Clofarabine]: the excitability stood at 4.52.
On to `CC(C)C(=O)Nc1ccc([N+](=O)[O-])c(C(F)(F)F)c1` [Flutamide], for which the excitability is -5.48.
Turning to `CC(C)(C#N)c1cc(Cn2cncn2)cc(C(C)(C)C#N)c1` [Anastrozole], the excitability worked out at 3.43.
As for `COc1ccccc1OCCNCC(O)COc1cccc2[nH]c3ccccc3c12` (stereo not given) [Carvedilol], the figure is 22.5; as for `CC(=O)Oc1ccccc1C(=O)O` [Aspirin], 10.3; as for `Cc1ccc(-c2cc(C(F)(F)F)nn2-c2ccc(S(N)(=O)=O)cc2)cc1` [Celecoxib], 4.91.
On to `CC/C(=C(\c1ccccc1)c1ccc(OCCN(C)C)cc1)c1ccccc1` [Tamoxifen citrate], for which the excitability was found to be 4.81.
As for `COc1cccc2c1C(=O)c1c(O)c3c(c(O)c1C2=O)C[C@@](O)(C(=O)CO)C[C@@H]3O[C@H]1C[C@H](N)[C@H](O)[C@H](C)O1` [Doxorubicin hydrochloride], the figure is 15.5; as for `CN1CCC[C@@H]1Cc1c[nH]c2ccc(CCS(=O)(=O)c3ccccc3)cc12` [Eletriptan hydrobromide], 6.84.
For the compound `OC(CNCC(O)C1CCc2cc(F)ccc2O1)C1CCc2cc(F)ccc2O1` (stereo not given) [Nebivolol hydrochloride], the excitability came out at 12.7.
Consider `COc1ccc([C@@H]2Sc3ccccc3N(CCN(C)C)C(=O)[C@@H]2OC(C)=O)cc1` [Diltiazem hydrochloride], for which the excitability was 1.06.
With `COc1ccc(-c2ccc3cc(C(=O)O)ccc3c2)cc1C12CC3CC(CC(C3)C1)C2` [Adapalene], the excitability is 0.726.
Consider `Cc1cccc(C)c1OCC(C)N` (stereo not given) [Mexiletine hydrochloride], for which the excitability was determined as 3.31.
For the compound `CCN(Cc1ccncc1)C(=O)C(CO)c1ccccc1` (stereo not given) [Tropicamide], the excitability was -2.02.
In the case of `COc1cc2ncnc(Nc3ccc(F)c(Cl)c3)c2cc1OCCCN1CCOCC1` [Iressa], the excitability was found to be 19.5.
In the case of `O=C(c1ccc(OCCN2CCCCC2)cc1)c1c(-c2ccc(O)cc2)sc2cc(O)ccc12` [Raloxifene hydrochloride], the excitability was determined as 9.77.
As for `O=C1CCc2cc(OCCCCc3nnnn3C3CCCCC3)ccc2N1` [Cilostazol], the figure is 9.2; as for `CC(C)[C@H]1CC[C@H](C(=O)N[C@H](Cc2ccccc2)C(=O)O)CC1` [Nateglinide], 2.5; as for `Cn1nnc2c(C(N)=O)ncn2c1=O` [Temozolomide], 0.618.
For the compound `CCOC(=O)[C@H](CCc1ccccc1)N[C@@H](C)C(=O)N1[C@H](C(=O)O)C[C@@H]2CCC[C@@H]21` [Ramipril], the excitability amounted to 6.38.
Regarding `CC(CCc1ccc(O)cc1)NCCc1ccc(O)c(O)c1` (stereo not given) [Dobutamine hydrochloride], the excitability was 9.03.
As to `COc1c(C)c2c(c(O)c1C/C=C(\C)CCC(=O)O)C(=O)OC2` [Mycophenolic acid], the excitability amounted to 1.48.
Next, `CC(c1cc2ccccc2s1)N(O)C(N)=O` (stereo not given) [Zileuton]: 6.27; `CCCc1nc2c(C)cc(-c3nc4ccccc4n3C)cc2n1Cc1ccc(-c2ccccc2C(=O)O)cc1` [Telmisartan]: 15.1; `CN1CCN(CCCN2c3ccccc3Sc3ccc(Cl)cc32)CC1` [Prochlorperazine dimaleate]: 27.2.
With `CC(=O)S[C@@H]1CC2=CC(=O)CC[C@]2(C)[C@H]2CC[C@@]3(C)[C@@H](CC[C@@]34CCC(=O)O4)[C@H]12` [Spironolactone], the excitability was 3.91.
Turning to `Brc1c(NC2=NCCN2)ccc2nccnc12`, the excitability amounted to 6.71.
Next, `Nc1nc(NC2CC2)c2ncn([C@H]3C=C[C@@H](CO)C3)c2n1` [Abacavir hemisulfate]: 0.611.
Turning to `CCOc1nc2cccc(C(=O)O)c2n1Cc1ccc(-c2ccccc2-c2nnn[nH]2)cc1` [Candesartan], the excitability is -3.55.
